{
  "source": "the supplement of paper PMC8728848",
  "binders": {"B1": {"name": "Awp1 (Candida glabrata) (protein)", "chain": "MSLITIFAFLIKATLVLSLDILTPTTLTGDQTFNEDVSVVSSLTLNDGSQYLFNNLLQIAPSSASVTANALAAVSVFTFSLPPSSSLSNSGTLIISNSNTGPSTEQHIVITPNVMANTGTITLSLAHTNTDSSSTLIIDPVTFYNTGTINYESIGSETNDPSLTGNILSIGSSGRTLQNLGTINLNAANSYYLLGTITENSGSINVQKGFLYVNALDFIGNTINLSTTTALAFISPVSQVVRVRGVFFGNIIASVGSSGTFSYNTQTGILTVTTNGVYSYDIGCGYNPALMSGQQETLSFQGNPYDTFLVLVNQPIPSDLTCAAVSSSITPSSSVEPSSSVVPSSSVEPSSSVEPSSSVEPSSSVEPSSSVEPSSSVEPSSSVEPSSSVEPSSSVEPSSSVEPSSSVEPSSSVEPSSSVEPSSSVEPSSSVEPSSSVEPSSSVEPSSSVEPSSSVEPSSLIVPSSSVEPSSSVLPSSSVVPSSSVEPSTPPIPSSSVEPSSSVVPSSPAVPSSSVEPSTPPIPSSSVVSASVFDTSSTLPSSPSVPPSSVSPSTISTPSSSAAPSSFCPTCVSSGTPPAPSSSAIVPTSSAGGGNGGDNREPGAAGQPGAAGQPGAAGQPGAAGQPGAAGQPGAAGQPGAAGQPGAAGQPGAAGQPGAAGQPGAGFGVGSEQPTPGAGAGSGSADGNQSGTGSGTGNGQQGSGQAGSGQAGSGQEGSGQAGSGQAGSGQAGSGQAGSGQAGLDNTASGQSEGGQASAMDGDQSGRDGQSNSGSLLQPNAQQGTGSGTGSDIGADQASGESPGQIGDAQPGSGTDQSSGRHSLAAEARTSQSHSLAADARTRSTTRQTSVIAPDTAPGTASGTAPGTAPGTAVVTTFHGCGTVNHKGMINILLALALLVLL"}},
  "test_in_all_cases": "glycan array binding signal (z-score within array); higher = stronger binding",
  "settings_in_all_cases": "glycan notation: IUPAC condensed, linker removed",
  "key": {"[1]": {"target": "Gal(b1-4)GlcNAc(b1-6)Gal(b1-4)GlcNAc", "method_in_brief": "(§1)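 Columns mapping to the same glycan were averaged after glycan names were converted to IUPAC-condensed notation. The data come from 3228 arrays in the Consortium for Functional Glycomics database, limited to those with an available protein sequence. Binding is reported as a within-array Z-score averaged across arrays of one protein sequence and across linkers.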"}, "[2]": {"target": "GalNAc(b1-4)GlcNAc(b1-3)GalNAc(b1-4)GlcNAc", "method_in_brief": "as §1"}, "[3]": {"target": "GalNAc(b1-6)GalNAc", "method_in_brief": "as §1"}, "[4]": {"target": "GalNAc4S6S(b1-4)GlcNAc", "method_in_brief": "as §1"}, "[5]": {"target": "GlcA3S(b1-3)Gal(b1-4)GlcNAc(b1-2)Man", "method_in_brief": "as §1"}, "[6]": {"target": "GlcNAc(b1-2)[GlcNAc(b1-4)]Man(a1-3)[GlcNAc(b1-4)][GlcNAc(b1-2)Man(a1-6)]Man(b1-4)GlcNAc(b1-4)GlcNAc", "method_in_brief": "as §1"}, "[7]": {"target": "GlcNAc(b1-2)[GlcNAc(b1-6)]Man(a1-6)[GlcNAc(b1-2)Man(a1-3)]Man(b1-4)GlcNAc(b1-4)[Fuc(a1-6)]GlcNAc", "method_in_brief": "as §1"}, "[8]": {"target": "GlcNAc(b1-2)[GlcNAc(b1-6)]Man(a1-6)[GlcNAc(b1-4)][GlcNAc(b1-2)Man(a1-3)]Man(b1-4)GlcNAc(b1-4)GlcNAc", "method_in_brief": "as §1"}, "[9]": {"target": "GlcNAc(b1-3)Gal(b1-3)GalNAc", "method_in_brief": "as §1"}, "[10]": {"target": "GlcNAc(b1-3)Gal(b1-4)GlcNAc(b1-3)Gal(b1-4)GlcNAc(b1-2)Man(a1-3)[GlcNAc(b1-3)Gal(b1-4)GlcNAc(b1-3)Gal(b1-4)GlcNAc(b1-2)Man(a1-6)]Man(b1-4)GlcNAc(b1-4)GlcNAc", "method_in_brief": "as §1"}, "[11]": {"target": "GlcNAc(b1-3)Gal(b1-4)GlcNAc(b1-3)Gal(b1-4)GlcNAc(b1-3)Gal(b1-4)GlcNAc(b1-2)[GlcNAc(b1-3)Gal(b1-4)GlcNAc(b1-3)Gal(b1-4)GlcNAc(b1-3)Gal(b1-4)GlcNAc(b1-6)]Man(a1-6)[GlcNAc(b1-3)Gal(b1-4)GlcNAc(b1-3)Gal(b1-4)GlcNAc(b1-3)Gal(b1-4)GlcNAc(b1-2)Man(a1-3)]Man(b1-4)GlcNAc(b1-4)[Fuc(a1-6)]GlcNAc", "method_in_brief": "as §1"}, "[12]": {"target": "GlcNAc(b1-4)Gal(b1-4)GlcNAc", "method_in_brief": "as §1"}, "[13]": {"target": "Kdn(a2-3)Gal(b1-3)GalNAc", "method_in_brief": "as §1"}, "[14]": {"target": "Kdn(a2-3)Gal(b1-4)[Fuc(a1-3)]GlcNAc", "method_in_brief": "as §1"}, "[15]": {"target": "Man(a1-2)Man(a1-2)Man(a1-3)Man", "method_in_brief": "as §1"}, "[16]": {"target": "MurNAc(b1-4)GlcNAc", "method_in_brief": "as §1"}, "[17]": {"target": "Neu5Ac(a2-3)Gal(b1-3)GlcNAc(b1-6)GalNAc", "method_in_brief": "as §1"}, "[18]": {"target": "Neu5Ac(a2-3)Gal(b1-3)]Neu5Ac(a2-3)Gal(b1-4)]GlcNAc", "method_in_brief": "as §1"}, "[19]": {"target": "Neu5Ac(a2-3)Gal(b1-4)GlcNAc", "method_in_brief": "as §1"}, "[20]": {"target": "Neu5Ac(a2-3)Gal(b1-4)GlcNAc(b1-2)Man(a1-3)[GlcNAc(b1-4)][Neu5Ac(a2-3)Gal(b1-4)GlcNAc(b1-2)Man(a1-6)]Man(b1-4)GlcNAc(b1-4)GlcNAc", "method_in_brief": "as §1"}, "[21]": {"target": "Neu5Ac(a2-3)Gal(b1-4)GlcNAc(b1-3)Gal", "method_in_brief": "as §1"}, "[22]": {"target": "Neu5Ac(a2-3)Gal(b1-4)GlcNAc(b1-3)Gal(b1-4)GlcNAc(b1-3)Gal(b1-4)GlcNAc(b1-2)Man(a1-3)[Neu5Ac(a2-3)Gal(b1-4)GlcNAc(b1-3)Gal(b1-4)GlcNAc(b1-3)Gal(b1-4)GlcNAc(b1-2)Man(a1-6)]GalNAc", "method_in_brief": "as §1"}, "[23]": {"target": "Neu5Ac(a2-3)Gal(b1-4)GlcNAc(b1-3)Gal(b1-4)GlcNAc(b1-3)[Neu5Ac(a2-3)Gal(b1-4)GlcNAc(b1-3)Gal(b1-4)GlcNAc(b1-6)]GalNAc", "method_in_brief": "as §1"}, "[24]": {"target": "Neu5Ac(a2-3)Gal(b1-4)[Fuc(a1-3)]GlcNAc(b1-2)Man", "method_in_brief": "as §1"}, "[25]": {"target": "Neu5Ac(a2-3)Gal(b1-4)[Fuc(a1-3)]GlcNAc(b1-3)Gal", "method_in_brief": "as §1"}, "[26]": {"target": "Neu5Ac(a2-3)Gal(b1-4)[Fuc(a1-3)]GlcNAc(b1-3)Gal(b1-4)[Fuc(a1-3)]GlcNAc(b1-3)Gal(b1-4)[Fuc(a1-3)]GlcNAc", "method_in_brief": "as §1"}, "[27]": {"target": "Neu5Ac(a2-3)Gal(b1-4)[Fuc(a1-3)]GlcNAc(b1-6)[Gal(b1-3)]GalNAc", "method_in_brief": "as §1"}, "[28]": {"target": "Neu5Ac(a2-3)[GalNAc(b1-4)]Gal(b1-4)GlcNAc", "method_in_brief": "as §1"}, "[29]": {"target": "Neu5Ac(a2-6)Gal(b1-4)Glc", "method_in_brief": "as §1"}, "[30]": {"target": "Neu5Ac(a2-8)Neu5Ac(a2-3)Gal(b1-4)Glc", "method_in_brief": "as §1"}, "[31]": {"target": "Neu5Ac(a2-8)Neu5Ac(a2-3)Gal(b1-4)GlcNAc", "method_in_brief": "as §1"}, "[32]": {"target": "Neu5Ac(a2-8)Neu5Ac(a2-8)Neu5Ac(a2-8)Neu5Ac(a2-3)[GalNAc(b1-4)]Gal(b1-4)Glc", "method_in_brief": "as §1"}},
  "note": "The full list was thinned out, with the strongest signals kept by preference.",
  "data": [
    {"binder": "B1", "values": [
      {"measurement": "glycan array binding signal (z-score)", "setting": "[1]", "value": -0.366},
      {"measurement": "glycan array binding signal (z-score)", "setting": "[2]", "value": 1.95},
      {"measurement": "glycan array binding signal (z-score)", "setting": "[3]", "value": 2.29},
      {"measurement": "glycan array binding signal (z-score)", "setting": "[4]", "value": 1.51},
      {"measurement": "glycan array binding signal (z-score)", "setting": "[5]", "value": 0.488},
      {"measurement": "glycan array binding signal (z-score)", "setting": "[6]", "value": 0.047},
      {"measurement": "glycan array binding signal (z-score)", "setting": "[7]", "value": -0.571},
      {"measurement": "glycan array binding signal (z-score)", "setting": "[8]", "value": -1},
      {"measurement": "glycan array binding signal (z-score)", "setting": "[9]", "value": 2.02},
      {"measurement": "glycan array binding signal (z-score)", "setting": "[10]", "value": -0.505},
      {"measurement": "glycan array binding signal (z-score)", "setting": "[11]", "value": 2.24},
      {"measurement": "glycan array binding signal (z-score)", "setting": "[12]", "value": 1.07},
      {"measurement": "glycan array binding signal (z-score)", "setting": "[13]", "value": -1.24},
      {"measurement": "glycan array binding signal (z-score)", "setting": "[14]", "value": -0.924},
      {"measurement": "glycan array binding signal (z-score)", "setting": "[15]", "value": -0.346},
      {"measurement": "glycan array binding signal (z-score)", "setting": "[16]", "value": -1.87},
      {"measurement": "glycan array binding signal (z-score)", "setting": "[17]", "value": 0.214},
      {"measurement": "glycan array binding signal (z-score)", "setting": "[18]", "value": 0.442},
      {"measurement": "glycan array binding signal (z-score)", "setting": "[19]", "value": 0.13},
      {"measurement": "glycan array binding signal (z-score)", "setting": "[20]", "value": 0.483},
      {"measurement": "glycan array binding signal (z-score)", "setting": "[21]", "value": 0.691},
      {"measurement": "glycan array binding signal (z-score)", "setting": "[22]", "value": 1.61},
      {"measurement": "glycan array binding signal (z-score)", "setting": "[23]", "value": -0.297},
      {"measurement": "glycan array binding signal (z-score)", "setting": "[24]", "value": -0.217},
      {"measurement": "glycan array binding signal (z-score)", "setting": "[25]", "value": 0.412},
      {"measurement": "glycan array binding signal (z-score)", "setting": "[26]", "value": -0.603},
      {"measurement": "glycan array binding signal (z-score)", "setting": "[27]", "value": -0.493},
      {"measurement": "glycan array binding signal (z-score)", "setting": "[28]", "value": -0.217},
      {"measurement": "glycan array binding signal (z-score)", "setting": "[29]", "value": -1.39},
      {"measurement": "glycan array binding signal (z-score)", "setting": "[30]", "value": 0.225},
      {"measurement": "glycan array binding signal (z-score)", "setting": "[31]", "value": -0.772},
      {"measurement": "glycan array binding signal (z-score)", "setting": "[32]", "value": -1.71}
    ]}
  ]
}
